From PubChem BioAssay
Active and inactive are the calls of the source. How the calls were made is not given here.

Tested on: Aerobactin synthetase IucA (Klebsiella pneumoniae, hypervirulent)
Experiment: biochemical IucA inhibition screen of LOPAC library by absorbance (AID 1346212);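 further: 100% = no compound wells and 0% = no enzyme wells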
Settings: IucA enzyme assay, absorbance (OD) readout; stronger effect = lower value;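 tested at 8 µM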

Row | Compound | remaining activity
1 | CN1CCc2cc(O)c(O)cc2C(c2ccccc2)C1 (stereo not given) | 105% (inactive)
2 | COc1cc(N)c(Cl)cc1C(=O)OCCN1CCCCC1 | 110% (inactive)
3 | CC(C)(C)c1ccc(S(=O)(=O)/C=C/C#N)cc1 | 119% (inactive)
4 | O=C(c1ccc(Cl)cc1)N1CCN(c2ccc([N+](=O)[O-])c3ncccc23)CC1 | 120% (inactive)
5 | COC(=O)C1=C(C)NC(C)=C(C(=O)OC(C)(C)CN(C)CCC(c2ccccc2)c2ccccc2)C1c1cccc([N+](=O)[O-])c1 (stereo not given) | 109% (inactive)
6 | C1CCC(N=C(NC23CC4CC(CC(C4)C2)C3)N2CCOCC2)CC1 | 122% (inactive)
7 | CCCn1c(=O)[nH]c(=O)c2[nH]cnc21 | 103% (inactive)
8 | CC(C)Oc1cccnc1N(C)C1CCN(Cc2ccc(I)cc2)CC1 | 97.8% (inactive)
9 | Nc1ncnc2c1ncn2[C@@H]1O[C@H](COP(=O)(O)OP(=O)(O)OP(=O)(O)OP(=O)(O)OC[C@@H]2O[C@H](n3cnc4c(N)ncnc43)C(O)[C@@H]2O)[C@H](O)C1O (stereo not given in full) | 91.8% (inactive)
10 | CCC(NC(C)C)C(O)c1ccc(O)c(O)c1 (stereo not given) | 102% (inactive)
11 | Cc1cc2c(cc1Cl)N(C(=O)Nc1cccc3ncccc13)CC2 | 103% (inactive)
12 | CC(C(O)c1ccc(O)cc1)N1CCC(Cc2ccccc2)CC1 (stereo not given) | 105% (inactive)
13 | CN1CCc2c(cc(O)c(O)c2Cl)C(c2cccc(Cl)c2)C1 (stereo not given) | 96.8% (inactive)
14 | COC(=O)C(C)(N)Cc1ccc(O)cc1 (stereo not given) | 114% (inactive)
15 | COc1cccc(-c2cc(=O)c3ccccc3o2)c1N | 95.7% (inactive)
16 | CC(C)C[C@H]1C(=O)N2CCC[C@H]2[C@]2(O)O[C@](NC(=O)[C@@H]3C=C4c5cccc6[nH]c(Br)c(c56)C[C@H]4N(C)C3)(C(C)C)C(=O)N12 | 108% (inactive)
17 | Cc1cccc(C)c1NC(=O)C[N+](C)(C)C | 116% (inactive)
18 | CC[C@]1(O)C[C@H]2CN(CCc3c([nH]c4ccccc34)[C@@](C(=O)OC)(c3cc4c(cc3OC)N(C=O)[C@H]3[C@@](O)(C(=O)OC)[C@H](OC(C)=O)[C@]5(CC)C=CCN6CC[C@]43[C@@H]65)C2)C1 | 109% (inactive)
19 | C[C@]12CCC(=O)C=C1CC[C@@H]1[C@@H]2C(=O)C[C@@]2(C)[C@H]1CC[C@]2(O)C(=O)CO | 105% (inactive)
20 | COc1ccccc1N1CCN(CCN(C(=O)c2ccc(F)cc2)c2ccccn2)CC1 | 117% (inactive)

Row | Compound | remaining activity
21 | O=c1[nH]c(=O)c2nc3ccccc3nc2[nH]1 | 114% (inactive)
22 | N=S(=O)(O)Cc1noc2ccccc12 | 121% (inactive)
23 | C[C@@H]1C(=O)NC2=Nc3cccc(Cl)c3CN21 | 121% (inactive)
24 | CC1=C(/C=C/C(C)=C/C=C/C(C)=C/C=C/C=C(C)/C=C/C=C(C)/C=C/C2=C(C)C(=O)[C@@H](O)CC2(C)C)C(C)(C)C[C@H](O)C1=O | 107% (inactive)
25 | C[N+](C)(C)CCCCCNCC12CC3CC(CC(C3)C1)C2 | 120% (inactive)
26 | CCCCCCCCCCCCCCCC(=O)OC(CC(=O)O)C[N+](C)(C)C (stereo not given) | 116% (inactive)
27 | Nc1ncnc2c1ncn2C1CCCC1 | 120% (inactive)
28 | NCCC1CCCC(CCN)N1 (stereo not given) | 115% (inactive)
29 | CCN1CCc2nc(N)oc2CC1 | 119% (inactive)
30 | NC(=Nc1ccccc1)NC(=O)c1nc(Cl)c(N)nc1N | 105% (inactive)
31 | O=C(OCCN1CCCCC1)c1c[nH]c2ccccc12 | 102% (inactive)
32 | NC1(C(=O)O)CCCCC1 | 125% (inactive)
33 | Cc1nc2c(OCc3ccccc3)cccn2c1CC#N | 126% (inactive)
34 | COc1cc2c(cc1OC)-c1cc(=Nc3c(C)cc(C)cc3C)n(C)c(=O)n1CC2 | 97.5% (inactive)
35 | Cc1ccc(O)c(N=Nc2ccccc2)n1 | 82.6% (inactive)
36 | O=S(=O)(c1cccc2cnccc12)N1CCNCC1 | 121% (inactive)
37 | C(=C\c1ccccc1)/CN1CCN(C(c2ccccc2)c2ccccc2)CC1 | 113% (inactive)
38 | N=C(N)N1CCc2ccccc2C1 | 106% (inactive)
39 | O=c1cc(-c2ccccc2)[nH]c2nc(Cl)ccc12 | 117% (inactive)
40 | C[C@]12C[C@H](O)[C@H]3[C@@H](CCC4=CC(=O)CC[C@@]43C)[C@@H]1CC[C@@H]2C(=O)CO | 110% (inactive)
